# Pf growth 96h: Primary qHTS for delayed death inhibitors of the malarial parasite plastid, 96 hour incubation; P. falciparum luciferase reporter growth, 96 h; Potency, µM (highest dose often 28.7 µM), without a hit: at the top dose activity change, negative = inhibition, actives largely listed as inhibitors; 320,000 compounds, 6.9% hits; note: potency is the fitted concentration of half-maximal effect
#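 Compounds incubated with erythrocytes infected by luciferase-expressing P. falciparum (2% hematocrit, 0.05% parasitemia final) for 96 hours, 37 C in 5% CO2. Growth inhibition scored as decreased luciferase luminescence.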
# Pf growth 48h: Primary qHTS for delayed death inhibitors of the malarial parasite plastid, 48 hour incubation; P. falciparum luciferase growth in erythrocytes, 48 h; Potency, µM (highest dose often 28.7 µM), inactives show at the top dose activity change, negative = inhibition, actives largely listed as inhibitors; 310,000 compounds, 5.9% hits; AID 504832, 2011; note: potency is the fitted concentration of half-maximal effect
#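 Read-out is firefly luciferase luminescence from an integrated reporter in P. falciparum, so falling signal marks reduced parasite growth. Infected erythrocytes were at 2% hematocrit and 0.1% parasitemia (final) in Albumax-supplemented RPMI 1640.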
# HCMV antiviral: qHTS Assay for inhibitors of the human cytomegalovirus (HCMV); HFF cells, HCMV-luciferase reporter, 72 h; hits give low values; activity change, negative = inhibition, % at 57.5 µM; 410,000 compounds, 4.5% hits; AID 1259415, 2018; in the data active = activity change below about -60%; inconclusive = no clear call, values can overlap the other calls; inactive = above about -39%
#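 Two compound doses tested in HFFs infected with HCMV-luciferase, MOI 1 PFU/cell, 72 h at 37C. Lysate luminescence read with OneGlo; data normalized against buffer-only and 10uM Salinomycin inhibitor controls.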
# HCV inhibitor: qHTS Assay for Inhibitors of Hepatitis C Virus (HCV); Potency, µM (titrated, usually from 41.8 µM), inactives show at the top dose activity change, negative = inhibition, actives largely listed as inhibitors; 340,000 compounds, 3.4% hits; Huh7.5.1 HCVcc-Cre infection, luciferase reporter, 44 h; AID 651820, 2012; note: potency is the fitted concentration of half-maximal effect
#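 Cells (1,000/well) were plated 4 h before compound, then infected with HCVcc-Cre virus (~0.5 moi). After 44 h further culture, infection was read as luciferase luminescence following a 15 min substrate incubation at room temperature.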
# * = called active by the depositor; ? = inconclusive; · = no result shown. Most compounds without a hit are left out; they make up all but 13% or so of the library. Unless noted, calls come from the whole dose curve; as a rule, active = well fitted inhibition curve with a large enough effect; inconclusive = small, poorly fitted or top-dose-only effect, or another doubt; inactive = no such curve, though single readings can be large or run the other way. % is set by controls: 0 for no effect and ±100 for the full control effect.
SMILES,Pf growth 96h,Pf growth 48h,HCMV antiviral,HCV inhibitor
COC(=O)[C@]1(C#N)CC(=O)N([C@H](C)[C@H](O)c2ccccc2)[C@@H]1c1ccccc1,·,·,34.5,·
Cc1cc([N+](=O)[O-])nn1CC(=O)N1CCN(Cc2ccccc2)CC1,10.4µM*,?,-12.8,-5.2%
CC1CCc2[nH]c3ccc(C(=O)N(C)CC(=O)Nc4ccccc4C(F)(F)F)cc3c2C1 (configuration not stated),?,?,-88.2*,-22.1%
CCc1ccc(CNC(=O)c2sc3ncccc3c2-n2c(C)ccc2C)cc1,·,·,-10.2,·
COc1cc(OC)c(NC(=O)NCCn2nnc3cc(S(=O)(=O)N(C)C)ccc32)cc1Cl,·,·,-11.2,·
CCN(CC)S(=O)(=O)c1ccc(NC(=O)CN(c2ccccc2)S(=O)(=O)N(C)C)cc1,·,·,-88.8*,·
Cc1ccc(N2CCN(c3ccc(NCc4nc5ccccc5n4C)cc3)CC2)cc1,5.22µM*,13.1µM*,19.2,?
COc1ccc(N2C(=O)N(Cc3ccc(C)cc3)c3ccccc3S2(=O)=O)cc1,?,?,-19.3,-24.1%
Cc1ccc(C2=NCCn3c2c2ccccc2[n+]3[O-])cc1,56.6%,-16.6%,-12.3,11.2%
COc1cccc(C(=O)Nc2c3c(nn2-c2ccc(Cl)cc2)CS(=O)(=O)C3)c1,·,·,-8.2,·
Cc1[nH]c2ccccc2c1CC(=O)Nc1ccc(N(C)c2cccnc2)c(-c2cccc(Cl)c2)c1,·,·,-0.4,·
CCCNC(=O)c1ccc(N2CCC3(CC2)CC(c2ccccc2)=NO3)c(NC(=O)c2cccc(OC)c2)c1,2.08µM*,?,0.9,?
Brc1ccc2c(c1)CN1CCCC1=N2,?,10.4µM*,152.8,?
Cc1c(O)ccc2c(CN3CCN(C/C=C/c4ccccc4)CC3)cc(=O)oc12,?,2.62µM*,-60.2*,11.2µM*
CN(c1ccccc1)S(=O)(=O)c1ccc(NC(=O)C2CC2)cc1,6.57µM*,33.7%,-24.8,-4.9%
Cc1ccc(C(=O)Nc2c(C)nc3ccccn3c2=O)cc1C,·,·,0.1,·
CCCOC(=O)c1ccc(Oc2cn[nH]c2-c2ccc(OC)cc2O)cc1,?,10.4µM*,-0.3,?
CCCS(=O)(=O)N1CCC(C(=O)N2CCCC2)CC1,11.7µM*,12.3%,-9.8,16.2%
CCOC(=O)N1CCN(S(=O)(=O)c2ccc(OCC(=O)OC)cc2)CC1,·,-13.8%,-77.7*,15.7%
CCCS(=O)(=O)c1c(S(=O)(=O)CCC)c2c(C)cccn2c1C(=O)OC,6.4%,-2.2%,-9.0,?
O=C(Cc1coc2ccc3ccccc3c12)NCc1ccccc1,?,·,-7.1,10µM*
CCN(CC)S(=O)(=O)c1ccc(N2CCOCC2)c(NC(=O)C(C)(C)C)c1,?,75.4%,22.4,1.5%
Cc1sc2ncnc(N3CCC(C(=O)Nc4ccc(C#N)c(Cl)c4)CC3)c2c1C,11.7µM*,?,-32.6,-10.7%
CC(=O)Nc1ccc(-c2ccnc3c2CC(C)(C(=O)Nc2ccc(F)c(Cl)c2)O3)cc1 (configuration not stated),·,·,-22.4,·
Cc1ccc(NCc2cccn2-c2nnc(N3CCCCCC3)s2)cc1,·,·,-27.6,·
SMILES,Pf growth 96h,Pf growth 48h,HCMV antiviral,HCV inhibitor
CCOC(=O)c1c(S(=O)(=O)NCC(=O)Nc2ccc(F)cc2C)c(C)n(C)c1C,·,·,-4.4,·
Cc1cc(NC(=O)CSc2nc3c(c(=O)n2-c2ccc(Br)cc2)SCC3)no1,-22.6%,7.38µM*,?,-18.7%
CCOc1ccc(CCN2C(=S)N([C@@H](CC(C)C)CN3CCCC3CN3C(=S)NC[C@@H]3Cc3ccc(O)cc3)C[C@@H]2Cc2ccc(O)cc2)cc1 (some centres not stated),·,·,-83.9*,11.2µM*
CCCCNS(=O)(=O)c1ccc2nc(-c3cccnc3)cc(C(=O)NCCC)c2c1,·,·,-66.0*,·
CCCCNc1c(-c2ccc(OC)c(Sc3ccc(OC)cc3)c2)nc2ccccn12,?,?,·,10µM*
O=C(Oc1ccccc1F)c1nc(SCc2ccc(F)cc2)ncc1Cl,·,·,-33.6,·
CCc1nonc1NC(=O)COc1ccc(Cl)c(C)c1,4.15µM*,?,4.4,3.6%
O=C(NCCn1cc(SCc2ccc(F)cc2)c2ccccc21)c1cccs1,·,·,-35.4,·
